Pf apPOL block: Pf-apPOL DNA polymerase inhibition; Recombinant Pf-apPOL, molecular beacon fluorescence, 1.5 h; AID 1794808; inhibition, % at 10 µM; 210,000 compounds, 0.25% hits
mHTT CaM bind: disrupts binding of mutant huntingtin to calmodulin. AID 1671202. inhibition, % at 15 µM. 190,000 compounds, 3.6% hits. AlphaScreen His-mHTT/GST-CaM binding, luminescence. P42858
A number is an active result. Only some compounds are listed: those with a hit (about 3.6% of all), similar ones and a draw of the others. Cut-off read from the data, not from the text of the source: active = inhibition above about 50%; inactive = the rest.

CCOC(=O)N1CCN(C(c2ccc(SC)cc2)c2c(O)cc(C)n(CC)c2=O)CC1 (stereo unspecified) was read as Pf apPOL block inactive and mHTT CaM bind 69.2.
For COCCOCC(=O)N1c2ccccc2C(C)(c2ccc(Cl)cc2)CC1(C)C (stereo unspecified) the results were Pf apPOL block inactive and mHTT CaM bind inactive.
`COc1nccnc1NS(=O)(=O)c1ccc(NC(=O)c2ccccc2Cl)cc1` gave Pf apPOL block inactive and mHTT CaM bind inactive.
`O=C(Nc1nc(-c2ccccn2)cs1)c1ccc(Br)s1` gave Pf apPOL block inactive and mHTT CaM bind 100.
`CCn1c(=O)c(Nc2ccc(Cl)c(C)c2)nc2ccncc21` gave Pf apPOL block inactive and mHTT CaM bind inactive.
For Cc1cc(/C=C2/NC(=O)N(Cc3ccc(Cl)cc3)C2=O)c(C)n1-c1ccc([N+](=O)[O-])cc1 the results were Pf apPOL block inactive and mHTT CaM bind inactive.
`COc1ccc(-n2nc3c(c2NC(=O)c2cccc([N+](=O)[O-])c2C)CS(=O)(=O)C3)cc1` gave Pf apPOL block inactive and mHTT CaM bind inactive.
For CCCNc1nc(C(Cl)(Cl)Cl)nc2ccccc12 the results were Pf apPOL block inactive and mHTT CaM bind inactive.
For CCN(C(=O)c1ccccc1[N+](=O)[O-])c1ccccc1C the results were Pf apPOL block inactive and mHTT CaM bind inactive.
`COc1cccc(C2=NN(C(=O)CN3CCCCC3)C(c3ccccc3C)C2)c1` (stereo unspecified) gave Pf apPOL block inactive and mHTT CaM bind 61.
O=[N+]([O-])c1ccccc1CNc1ccc(F)c(F)c1 was read as Pf apPOL block inactive and mHTT CaM bind inactive.
`Cc1cc(C)nc(Nc2nc(C(=O)NCCn3nc(-c4ccco4)ccc3=O)cs2)n1` gave Pf apPOL block inactive and mHTT CaM bind 62.
Screening C=CCN1C(=O)/C(=C/c2ccccc2O)SC1=Nc1ccccc1 returned Pf apPOL block inactive and mHTT CaM bind inactive.
Screening O=[N+]([O-])c1ccc(O)c(C=Nc2nc3c(O)cccc3s2)c1 returned Pf apPOL block inactive and mHTT CaM bind inactive.
COc1ccc(-n2nc3c(c2NC(=O)c2ccc(C)c(C)c2)CSC3)cc1 was read as Pf apPOL block inactive and mHTT CaM bind inactive.
For O=C(Nc1ccccc1)c1ccccc1 the results were Pf apPOL block inactive.
`COc1ccc(C2=NN(C(=O)CN3CCOCC3)C(c3ccccc3Cl)C2)cc1` (stereo unspecified) gave Pf apPOL block inactive and mHTT CaM bind inactive.
CCCn1c(C(=O)NCC2CCCO2)cc2sc(Br)cc21 (stereo unspecified) was read as Pf apPOL block inactive and mHTT CaM bind 60.
`CC(=O)N1CCc2c(sc(NC(=O)c3sc4ccccc4c3Cl)c2C#N)C1` gave Pf apPOL block inactive and mHTT CaM bind 61.
`CCC(=O)NC(=O)NC(c1ccccc1)c1ccccc1` gave Pf apPOL block inactive and mHTT CaM bind inactive.
C[C@H]1[C@@H](c2ccccc2)Oc2c(Cl)cccc2S(=O)(=O)N1Cc1cccc(F)c1 was read as Pf apPOL block inactive and mHTT CaM bind inactive.
For N#Cc1c(F)cccc1NC(=O)COCC(=O)O the results were Pf apPOL block inactive.
`N#CC1=CN(c2ccc3c(c2)CCC3)c2cccc(F)c2S1(=O)=O` gave Pf apPOL block inactive and mHTT CaM bind inactive.
For O=C(NCc1ccco1)N1CCc2c(nc3cc(-c4ccccc4Cl)[nH]n3c2=O)C1 the results were Pf apPOL block inactive and mHTT CaM bind inactive.
For COc1cccc(CNc2ccc(F)c(Cl)c2)c1OC the results were Pf apPOL block inactive and mHTT CaM bind inactive.
For Cc1ccc(CC(=O)N2CCc3nc[nH]c3C2)cc1 the results were Pf apPOL block inactive and mHTT CaM bind inactive.
O=C(NNC(=S)NC1CCCCC1)c1[nH]ncc1[N+](=O)[O-] was read as mHTT CaM bind 61.
For C/C(=C1/C(=O)N(c2ccc([N+](=O)[O-])cc2)N=C1c1ccccc1)N(C)C the results were Pf apPOL block inactive and mHTT CaM bind 53.3.
`O=C1NN(c2ccc(Cl)c(Cl)c2)C(=O)/C1=C/c1ccc(-c2ccc3c(c2)C(=O)NC3=O)o1` gave Pf apPOL block inactive and mHTT CaM bind inactive.
COc1ccc(C2CCCN2C(=O)NCc2ccc(F)cc2)cc1 (stereo unspecified) was read as Pf apPOL block inactive and mHTT CaM bind inactive.
For COc1ccc(C2CC(C(F)(F)F)n3nc(C(=O)Nc4cc(C)ccc4O)cc3N2)cc1 (stereo unspecified) the results were Pf apPOL block inactive and mHTT CaM bind inactive.
For Cc1ccc(N2NC(=O)/C(=C\c3ccc(Cl)cc3Cl)C2=O)cc1Cl the results were Pf apPOL block inactive and mHTT CaM bind 90.
COc1ncc(-c2ccc(N3C(c4ccsc4)=Cc4ccc(F)cc4C3CC(=O)c3ccco3)cc2)cn1 (stereo unspecified) was read as Pf apPOL block inactive and mHTT CaM bind inactive.
Screening CCOc1ccc(C(=O)Nc2ccc(Nc3ccc(-n4cccn4)nn3)cc2)cc1OCC returned Pf apPOL block inactive and mHTT CaM bind 88.
CCOC(=O)CC[C@@H]1CC[C@]2(CCCN(Cc3cccs3)C2)O1 was read as Pf apPOL block inactive and mHTT CaM bind 93.9.
COc1ccc(C)cc1NCc1ccc([N+](=O)[O-])cc1 was read as Pf apPOL block inactive and mHTT CaM bind 86.
For O=C(NC1CC1)c1ccc(OCC2CCN(C(=O)c3ccc(F)cc3)CC2)cc1 the results were Pf apPOL block inactive and mHTT CaM bind inactive.
Cc1ccc(NC(=O)Cc2nc(-c3ccccc3)n[nH]2)c(C)c1 was read as Pf apPOL block inactive and mHTT CaM bind inactive.
`COc1ccc(-c2n[nH]c(C)c2Oc2ccccc2)c(O)c1OC` gave Pf apPOL block inactive and mHTT CaM bind inactive.
Screening CCCNc1cc(N2CCC(CCC(=O)Nc3cc(C)ccc3OC)CC2)ncn1 returned Pf apPOL block inactive and mHTT CaM bind 59.
COC(CNc1ncnc2c1cnn2-c1ccc(C)cc1C)OC was read as Pf apPOL block inactive and mHTT CaM bind inactive.
For O=C(NCc1ccc(Cl)cc1)C1CCCN(c2ccc(N3CCOCC3)nn2)C1 (stereo unspecified) the results were Pf apPOL block inactive and mHTT CaM bind inactive.
Screening O=C(c1ccc(F)c(F)c1)N1CCCN(Cc2nc3ccc(Cl)cc3o2)CC1 returned Pf apPOL block inactive and mHTT CaM bind 60.1.
For COc1cc(Br)cc(C2Nc3ccccc3-c3nnc(SC)nc3O2)c1OC (stereo unspecified) the results were Pf apPOL block inactive and mHTT CaM bind inactive.
Screening COc1ccc(N(CC(=O)Nc2ccc(Oc3ccccc3)cc2)S(C)(=O)=O)cc1OC returned Pf apPOL block inactive and mHTT CaM bind 52.
Screening COc1ccc(N2CCN(Cc3ccc(C)o3)CC2)cc1 returned Pf apPOL block inactive and mHTT CaM bind inactive.
Screening N#C/C(=C\c1ccccc1/C=C(\C#N)c1ccc2c(c1)OCO2)c1ccc2c(c1)OCO2 returned mHTT CaM bind 72.7.
Screening O=C1c2ccc([N+](=O)[O-])cc2C(=O)N1c1cccc(-c2nc3cc(Cl)ccc3c(=O)o2)c1 returned Pf apPOL block inactive and mHTT CaM bind inactive.
